In all, about 350,000 compounds went through this assay and about 31,000 (8.9%) were called active. Not shown: some 15% with an inconclusive outcome. Calls follow the shape of the dose curve; as a rule, active = well fitted inhibition curve with a large enough effect; inconclusive = small, poorly fitted or top-dose-only effect; inactive = no such curve, though single readings can be large or run the other way. What follows is part of a selection rich in actives, with near analogues and random picks from the rest.
Molecular target: Histone-lysine N-methyltransferase EHMT2 (Homo sapiens) (UniProt Q96KQ7)
Experiment: qHTS Assay for Inhibitors of Histone Lysine Methyltransferase G9a; also: nearly all actives have a fitted effect of over 75% in size
Details: G9a H3K9 monomethylation, AlphaScreen, 2 h; series mostly up to 59 µM
Outline: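 Signal arises when biotinylated H3K9 peptide, once monomethylated, bridges streptavidin donor and antibody-captured acceptor beads. Enzyme at 20 nM was preincubated 15 min with test compounds; peptide 500 nM and SAM 20 uM then reacted for 2 h.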
% is scaled to controls: 0 for no effect and ±100 for the full control effect; potency is read from the fitted curve at half-maximal effect.

Sequence of Histone-lysine N-methyltransferase EHMT2 (Homo sapiens) (Q96KQ7 913-1193 limits assumed): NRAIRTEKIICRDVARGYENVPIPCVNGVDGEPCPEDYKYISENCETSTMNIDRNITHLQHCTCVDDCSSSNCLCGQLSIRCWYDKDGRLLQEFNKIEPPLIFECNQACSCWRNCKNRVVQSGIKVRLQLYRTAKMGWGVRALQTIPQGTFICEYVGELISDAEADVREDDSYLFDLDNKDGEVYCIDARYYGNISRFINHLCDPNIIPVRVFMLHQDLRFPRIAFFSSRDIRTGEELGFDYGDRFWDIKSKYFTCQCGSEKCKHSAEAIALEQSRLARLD

activity, negative = inhibition, inactive:
CC1CCCCC12NC(=O)N(CC(=O)Nc1ccc(S(=O)(=O)Nc3ncccn3)cc1)C2=O (stereo unspecified) -10.5% [at 12.7 µM]
COc1cccc(CC(=O)Nc2nc(-c3ccc(OC)c(OC)c3)cs2)c1 -6.69% [at 102 µM]
COc1ccc(NC(=O)CCN2C(=O)/C(=C/c3ccc4c(c3)OCO4)SC2=S)cc1 7.02% [at 12.7 µM]
CCC(C)NC(=O)c1ccc(NC(=O)CC2SC(N3CCCCC3)=NC2=O)cc1 (stereo unspecified) -0.745% [at 12.7 µM]
COc1ccc(NC(=O)CN(C)CC(=O)Nc2cccc(C(F)(F)F)c2)cc1 6.72% [at 102 µM]
CCCCn1c(N)c(N(CCOC)C(=O)c2sc3ccccc3c2Cl)c(=O)[nH]c1=O 0.384% [at 0.501 µM]
COc1ccccc1C(=O)NCC(=O)OCC(=O)Nc1nnc(-c2ccccc2)o1 17.3% [at 12.7 µM]
Cc1nc2ccccc2c(=O)n1Cc1ccc([N+](=O)[O-])cc1 -6.02% [at 102 µM]
O=C1C(=O)N(CCCN2CCOCC2)C(c2ccc([N+](=O)[O-])cc2)/C1=C(\O)c1ccc2c(c1)OCCO2 (stereo unspecified) -12.3% [at 0.0925 µM]
COc1cccc(NC(=O)C(Sc2nnnn2C)c2ccccc2)c1 (stereo unspecified) 5.67% [at 102 µM]

Potency, inactive:
O=C(N/N=C\c1cccnc1)c1cc(-c2ccccc2)nc2c(Cl)cccc12
O=C(c1ccc(C(F)(F)F)cc1)N1CCC(c2nc(-c3ccc(S(=O)(=O)N4CCCC4)cc3)no2)CC1
COc1ccc(CNC(=O)COC(=O)c2c(C)nn(-c3ccccc3)c2C)cc1OC
COc1ccc(Cc2nc3ccc(C(=O)NCC4CCOCC4)cc3o2)cc1OC
Cc1ccc(CS(=O)(=O)CCC(=O)NCc2ccc(F)cc2)cc1
CN(C)C(=O)COC(=O)c1cccc(S(=O)(=O)N2CC3(C)CC2CC(C)(C)C3)c1 (stereo unspecified)
O=C(CCOc1ccccc1)N(Cc1cccnc1)c1nc2ccc(Cl)cc2s1
CC(=O)c1ccccc1NC(=O)C1CC(=O)N(c2ccc3c(c2)OCCO3)C1 (stereo unspecified)
CCOC(=O)c1nnn(CC(=O)NC(=O)Nc2ccccc2F)c1C(=O)OCC
CCC(CC)c1nnc(NC(=O)/C=C/c2ccco2)s1
CC(=O)c1ccc(NC(=O)c2nc(-c3ccc(C)cc3)n3c2CCCCC3)cc1
CSc1ccc(C2c3c(oc4ccccc4c3=O)C(=O)N2CCCN2CCOCC2)cc1 (stereo unspecified)
Cc1ccc(S(=O)(=O)NCCC(=O)OCC(=O)N(C)c2ccccc2)cc1
CCOC(=O)c1[nH]c2ccccc2c1N=C(C)N(CC)CC
O=C(CN1CCN(c2ccccn2)CC1)Nc1ccc(Br)cc1
Cc1ccc(C(=O)NNC(=O)c2ccncc2)cc1S(=O)(=O)N1CCCCC1
CCC(=O)N1c2ccccc2CC1C(=O)N1CCN(c2ccccc2)CC1 (stereo unspecified)
COc1ccccc1C(=O)Nn1cnnc1
Cc1c(NC(=O)Nc2ccc(F)c(Cl)c2)c(=O)n(-c2ccccc2)n1C
CCc1ccccc1NC(=O)N1CCC2(CC1)Oc1ccccc1C(=O)N2Cc1ccccc1F
COc1ccc(N2CC(C(=O)N[C@@H](C)C(=O)N3CCCCC3)CC2=O)cc1 (stereo partly specified)
O=c1[nH]nc(CSCc2ccccc2Cl)[nH]1
CCN(CC(=O)Nc1ccccc1C(=O)NC1CC1)Cc1cccs1
CCN(CC)S(=O)(=O)c1ccc(N2CCOCC2)c(NC(=O)C2CSC3(C)CCC(=O)N23)c1 (stereo unspecified)
CC(C)N(C(=O)c1ccc(-c2ccccc2F)cc1)C(C)C
CCOC(=O)CNC(=O)N1c2ccccc2Sc2ccccc21
CC(C)Oc1ccc(CNC(=O)C2CCN(c3nc4ccccc4n(C)c3=O)CC2)cc1
COc1ccc(CCNC(=O)c2cnc3sc(N4CCCCCC4)nn3c2=O)cc1OC
COC(=O)C1=C(C(=O)OC)[C@@H]2N(C)c3ccccc3[C@@]23C[C@@H](C(=O)OC)N(C(C)=O)C3=N1
CCOc1ccccc1NC(=O)Cn1c(=O)n(-c2cccc(C)c2)c(=O)c2c1c1cc(OC)ccc1n2C
Cc1cccc(C(=O)NCCCN2CCCC2=O)c1
O=C(CCNS(=O)(=O)c1cccs1)N1CCN(c2ccc(F)cc2)CC1
CC(OC(=O)c1ccc(S(=O)(=O)N2CCOCC2)cc1)c1ccccc1 (stereo unspecified)
O=C(CSc1nncs1)NC1CCCc2ccccc21 (stereo unspecified)
CCC1S/C(=N/N=C/c2ccco2)NC1=O (stereo unspecified)
Cc1ccc(S(=O)(=O)N2CCN(C(=O)CCC(=O)NC3CCCc4ccccc43)CC2)cc1 (stereo unspecified)
O=S(=O)(c1ccc(C2CCCCC2)cc1)N1CCN(c2ccc(Cl)c(Cl)c2)CC1
COc1cccc2[nH]c(C(=O)NCCc3ccccc3)cc12
CCNC(=O)c1cnn(-c2ccccc2)c1-c1ccccc1

Potency, active:
Cc1ccc(NS(=O)(=O)c2ccc(C)c(NC(=O)COc3ccc4ccccc4c3)c2)c(C)c1 35.5 µM
Nc1ccc(Nc2cc(O)c3ncccc3c2)cc1 1.58 µM
Cc1nnc(NC(=O)CSc2nccn2-c2cccc(C)c2C)s1 50.1 µM
COc1ccccc1-n1c(-c2cc(-c3ccco3)[nH]n2)n[nH]c1=S 2.82 µM
O=C(CSc1nc2ccc([N+](=O)[O-])cc2[nH]1)c1ccc(Cl)cc1 5.01 µM
Cc1ccccc1CN1C[C@@H]2C[C@@H](c3cn(C)nc3-c3ccccc3)N3CCC[C@@]23C1=O 10 µM
CC(C)(C)C1C/C(=C/c2ccco2)C(=O)/C(=C/c2ccco2)C1 (stereo unspecified) 39.8 µM
O=C(COC(=O)c1ccccc1F)Nc1cc(S(=O)(=O)N2CCOCC2)ccc1N1CCCC1 35.5 µM
CN(C)CCCn1c(-c2ccc(Cl)cc2)csc1=Nc1ccccc1 12.6 µM
CCN1/C(=C\c2ccc3ccccc3[n+]2CC)Sc2cc(C)ccc21 22.4 µM
CCOc1cc(-c2nnc(SCC(=O)NC3CCCCC3)nc2-c2ccc(OC)c(OCC)c2)ccc1OC 8.91 µM
O=C1/C(=C\Nc2ccccc2)CCN1c1ncccn1 50.1 µM
